Measurements: PubChem BioAssay (EPA / NIEHS)
Calls of active or inactive are those of the source. How the source made its calls: active means hit-call score of the fitted dose curve at least 0.9, where 1 is the maximum; inactive means score below 0.9.

Tests used:
[1] = APR_HepG2_CellCycleArrest_24hr: Apredica 24-hour HepG2 Assay for Cell Cycle Arrest (AID 2282905); details: imaging, actives raise or lower the signal;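 further: cell cycle arrest scored as ratio of 2N to 4N nuclear DNA content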
Method in brief: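 Cell cycle arrest is scored from nuclear DNA content measured by high-content imaging of Hoechst 33342-stained HepG2 cells following 24-hour treatment at ten concentrations up to 200 uM, with DMSO as baseline.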

[2] = APR_HepG2_NuclearSize_24hr: Apredica 24-hour HepG2 Assay for Nuclear Size (AID 2282907); details: high-content imaging, actives raise or lower the signal
Method in brief: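 Compounds in DMSO (final 0.5%) were added to human HepG2 hepatoma cells at ten concentrations up to 200 uM for 24 hr. Fixed nuclei were stained with Hoechst 33342, and nuclear diameter was quantified from automated images.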

[3] = APR_HepG2_CellLoss_24hr: Apredica 24-hour HepG2 Assay for Cell Loss (AID 2282908); details: high-content imaging;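 on AC50: fit in both directions so a hit may be cell loss or gain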
Method in brief: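 Cell number is quantified by fluorescence imaging of Hoechst 33342-stained nuclei following dosing at 0.39–200 uM in 0.5% DMSO. Curves are fitted in both directions from the DMSO baseline.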

[4] = APR_HepG2_MicrotubuleCSK_24hr: Apredica 24-hour HepG2 Assay for Microtubule CSK Stabilty (AID 2282909); details: HepG2 microtubule cytoskeleton imaging, actives raise or lower the signal
Method in brief: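 Steps: dose HepG2 for 24 h (0.39–200 uM, 0.5% DMSO); fix 30 min in 3.7% formaldehyde at room temperature; permeabilize; stain alpha-tubulin 60 min; image microtubule cytoskeleton at 20x. Signal change fitted in both directions relative to DMSO.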

[5] = APR_HepG2_MitoticArrest_24hr: Apredica 24-hour HepG2 Assay for Mitotic Arrest (AID 2282910); details: high-content imaging, actives raise or lower the signal
Method in brief: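 HepG2 human liver cells were exposed to compounds at 0.39–200 uM (10 concentrations, duplicate) in 0.5% v/v DMSO for 24 hr, then fixed and immunostained for phospho-histone H3 with Hoechst 33342. Mitotic arrest came from HCS fluorescent imaging, fitted bidirectionally against DMSO.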

[6] = APR_HepG2_MitoMembPot_24hr: Apredica 24-hour HepG2 Assay for Mitochondrial Membrane Potential (AID 2282911); details: imaging, actives raise or lower the signal
Method in brief: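 Cells are dosed for 24 hr across 0.39 to 200 uM with solvent held at 0.5% DMSO. They are then stained with 250 nM MitoTracker Red CMXRos for 30 min, fixed in 3.7% formaldehyde and imaged.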

[7] = APR_HepG2_MitoMass_24hr: Apredica 24-hour HepG2 Assay for Mitochondrial Mass (AID 2282912); details: high-content imaging, actives raise or lower the signal
Method in brief: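 The liver line HepG2 was dosed in duplicate across a 0.39–200 uM series, with final DMSO held at 0.5% v/v, and harvested at 24 hr. High-content imaging measured mitochondrial dye staining.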

[8] = APR_HepG2_p53Act_24hr: Apredica 24-hour HepG2 Assay for p53 Activation (AID 2282913); details: high-content imaging, actives raise or lower the signal;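 further: p53 protein immunofluorescence averaged per cell in HepG2 with Hoechst nuclei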
Method in brief: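 Human HepG2 liver cells; 24 hr cpd treatment, 0.39–200 uM, 0.5% DMSO final. Fixed in 3.7% formaldehyde, permeabilized with 0.5% Triton X-100, stained with anti-p53/Cy5 plus Hoechst 33342. Six images per well at 20x; gain or loss vs DMSO.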

[9] = APR_HepG2_CellLoss_72hr: Apredica 72-hour HepG2 Assay for Cell Loss (AID 2282915); details: high-content imaging
Method in brief: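 HepG2 cells were exposed for 72 hr to compounds at 0.39–200 uM (ten concentrations, duplicate) in 0.5% v/v final DMSO. Nuclei were stained with Hoechst 33342 after 3.7% formaldehyde fixation, imaged at 20x, and counted; fits bidirectional versus DMSO.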

[10] = APR_HepG2_P-H2AX_72hr: Apredica 72-hour HepG2 Assay for H2AX Phosphorylation (AID 2282916); details: imaging, actives raise or lower the signal;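 further: phospho-histone H2A.x immunostain intensity per cell marking DNA damage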
Method in brief: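 Following 72 hr treatment with 0.39–200 uM compound, HepG2 cells were formaldehyde-fixed, permeabilized and stained for phospho-H2A.x; signal was measured by high-content imaging and fitted bidirectionally against DMSO controls.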

[11] = APR_HepG2_MitoMembPot_72hr: Apredica 72-hour HepG2 Assay for Mitochondrial Membrane Potential (AID 2282917); details: imaging, actives raise or lower the signal
Method in brief: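 HepG2 cells exposed 72 h to compounds at 0.39–200 uM (0.5% v/v DMSO, duplicates); MitoTracker Red CMXRos 250 nM loaded 30 min before 3.7% formaldehyde fixation, imaged by HCS fluorescence. Bidirectional fit versus DMSO.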

[12] = APR_HepG2_MitoticArrest_72hr: Apredica 72-hour HepG2 Assay for Mitotic Arrest (AID 2282918); details: high-content imaging, actives raise or lower the signal
Method in brief: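 Read-out is phospho-histone H3 immunofluorescence with Hoechst nuclear segmentation, imaged at 20x. Human HepG2 liver cells received ten concentrations (0.39–200 uM, final DMSO 0.5% v/v) for 72 hr before fixation. Gain or loss of signal was fitted relative to DMSO.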

[13] = APR_HepG2_MicrotubuleCSK_72hr: Apredica 72-hour HepG2 Assay for Microtubule CSK Stabilty (AID 2282919); details: HepG2 microtubule cytoskeleton, high-content imaging, actives raise or lower the signal
Method in brief: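 HepG2 human liver cells were dosed for 72 h at ten concentrations from 0.39 to 200 uM in duplicate (0.5% v/v DMSO final). Fixed, permeabilized cells were immunostained for alpha-tubulin (Cy5) with a Hoechst counterstain and imaged at 20x.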

[14] = APR_HepG2_P-H2AX_24hr: Apredica 24-hour HepG2 Assay for H2AX Phosphorylation (AID 2282920); details: high-content imaging, actives raise or lower the signal
Method in brief: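 HepG2, 24 hr, cpd 0.39–200 uM (10 conc, duplicate), DMSO 0.5% v/v final. Fix 3.7% formaldehyde, Triton X-100 permeabilize, anti-phospho-H2A.x 1:200 + Hoechst 2 ug/mL. Imaged, bidirectional fit vs DMSO.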

[15] = APR_HepG2_StressKinase_72hr: Apredica 72-hour HepG2 Assay for Stress Kinase (AID 2282921); details: HepG2 stress kinase (phospho-c-Jun) imaging, actives raise or lower the signal
Method in brief: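 Fluorescence intensity of Cy3-tagged anti-phospho-c-Jun antibody, quantified per cell from Hoechst-defined nuclei across six images per well, served as the read-out following 72 h exposure (0.39–200 uM, 0.5% v/v DMSO).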

[16] = APR_HepG2_StressKinase_24hr: Apredica 24-hour HepG2 Assay for Stress Kinase (AID 2282922); details: HepG2 stress kinase (phospho-c-Jun) imaging, actives raise or lower the signal
Method in brief: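 HepG2 cells exposed 24 hr to compound at 0.39–200 uM (10 concentrations, duplicate), 0.5% v/v DMSO final. Fixed in 3.7% formaldehyde, permeabilized with Triton X-100, immunolabeled for phospho-c-Jun with Hoechst 33342; HCS fluorescence imaging, bidirectional fit versus DMSO.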

[17] = APR_HepG2_p53Act_72hr: Apredica 72-hour HepG2 Assay for p53 Activation (AID 2282923); details: high-content imaging, actives raise or lower the signal;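 further: average cellular p53 protein immunofluorescence intensity in HepG2 cells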
Method in brief: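 HepG2 monolayers receive test compounds in duplicate at ten concentrations (0.39 through 200 uM) for 72 hr. They are then formaldehyde-fixed, antibody-labelled for p53, Hoechst-stained and imaged, with activity fitted bidirectionally versus DMSO.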

[18] = APR_HepG2_MitoMass_72hr: Apredica 72-hour HepG2 Assay for Mitochondrial Mass (AID 2282924); details: high-content imaging, actives raise or lower the signal;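 further: MitoTracker Red CMXRos stain intensity per cell imaged as mitochondrial mass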
Method in brief: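 HepG2 cells were exposed for 72 hr to compounds at 0.39–200 uM (ten concentrations, duplicate, 0.5% v/v DMSO final). Live cells were stained with 250 nM MitoTracker Red CMXRos for 30 min, then fixed in 3.7% formaldehyde and imaged by HCS fluorescence.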

[19] = APR_HepG2_CellCycleArrest_72hr: Apredica 72-hour HepG2 Assay for Cell Cycle Arrest (AID 2282914); details: high-content imaging, actives raise or lower the signal
Method in brief: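 Read-out is Hoechst-stained nuclear DNA content measured by automated fluorescence imaging (20x, six images per well), fitted in both directions relative to DMSO. Human HepG2 liver cells received 0.39–200 uM compound for 72 hr at 0.5% v/v DMSO.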

## CC(C)(C)c1cc(O)c(C(C)(C)C)cc1O
[1]
  outcome: inactive
[2]
  outcome: inactive
[3]
  AC50: 53.6 µM (active)
[4]
  outcome: inactive
[5]
  AC50: 83.6 µM (active)
[6]
  outcome: inactive
[7]
  AC50: 82.8 µM (active)
[8]
  AC50: 79.8 µM (active)
[9]
  AC50: 51.6 µM (active)
[10]
  AC50: 36 µM (active)
[11]
  AC50: 104 µM (active)
[12]
  AC50: 11.8 µM (active)
[13]
  outcome: inactive
[14]
  AC50: 79.4 µM (active)
[15]
  outcome: inactive
[16]
  AC50: 93.1 µM (active)
[17]
  AC50: 12.5 µM (active)
[18]
  outcome: inactive

## CCNc1cccc(C)c1
[1]
  outcome: inactive
[2]
  outcome: inactive
[3]
  outcome: inactive
[4]
  outcome: inactive
[5]
  outcome: inactive
[6]
  outcome: inactive
[7]
  outcome: inactive
[8]
  outcome: inactive
[19]
  outcome: inactive
[9]
  outcome: inactive
[10]
  outcome: inactive
[11]
  outcome: inactive
[12]
  outcome: inactive
[14]
  outcome: inactive
[15]
  outcome: inactive
[16]
  outcome: inactive
[18]
  outcome: inactive

## Cc1cccc(C)c1O
[1]
  outcome: inactive
[2]
  outcome: inactive
[3]
  outcome: inactive
[4]
  outcome: inactive
[5]
  outcome: inactive
[6]
  outcome: inactive
[7]
  outcome: inactive
[8]
  outcome: inactive
[19]
  outcome: inactive
[9]
  outcome: inactive
[10]
  outcome: inactive
[11]
  outcome: inactive
[12]
  outcome: inactive
[14]
  outcome: inactive
[15]
  outcome: inactive
[16]
  outcome: inactive
[18]
  outcome: inactive

## COc1cc(/C=C/C(=O)CC(=O)/C=C/c2ccc(O)c(OC)c2)ccc1O
[1]
  outcome: inactive
[2]
  outcome: inactive
[3]
  AC50: 38 µM (active)
[4]
  outcome: inactive
[5]
  AC50: 56.1 µM (active)
[6]
  AC50: 48 µM (active)
[7]
  outcome: inactive
[8]
  AC50: 84.6 µM (active)
[19]
  outcome: inactive
[9]
  AC50: 9.56 µM (active)
[10]
  AC50: 15.1 µM (active)
[11]
  outcome: inactive
[12]
  AC50: 22 µM (active)
[14]
  AC50: 76.1 µM (active)
[15]
  AC50: 11.2 µM (active)
[16]
  AC50: 47.9 µM (active)
[17]
  AC50: 19.1 µM (active)
[18]
  AC50: 22.2 µM (active)

## COc1cccc2c1C(=O)c1c(O)c3c(c(O)c1C2=O)C[C@@](O)(C(=O)CO)C[C@@H]3O[C@H]1C[C@H](N)[C@H](O)[C@H](C)O1
[1]
  AC50: 4.04 µM (active)
[2]
  outcome: inactive
[3]
  outcome: inactive
[4]
  outcome: inactive
[5]
  AC50: 1.72 µM (active)
[6]
  outcome: inactive
[7]
  AC50: 24.6 µM (active)
[8]
  AC50: 0.276 µM (active)
[19]
  AC50: 3.58 µM (active)
[9]
  AC50: 0.0653 µM (active)
[10]
  AC50: 1.48 µM (active)
[11]
  outcome: inactive
[12]
  AC50: 1.37 µM (active)
[14]
  AC50: 3.17 µM (active)
[15]
  AC50: 17.6 µM (active)
[16]
  AC50: 8.8 µM (active)
[17]
  AC50: 0.177 µM (active)
[18]
  AC50: 36.6 µM (active)

## CC1=C(/C=C/C(C)=C/C=C/C(C)=C/CO)C(C)(C)CCC1
[1]
  outcome: inactive
[2]
  outcome: inactive
[3]
  AC50: 90.6 µM (active)
[4]
  outcome: inactive
[5]
  AC50: 81.6 µM (active)
[6]
  outcome: inactive
[7]
  AC50: 113 µM (active)
[8]
  AC50: 85.8 µM (active)
[9]
  AC50: 96.6 µM (active)
[10]
  AC50: 19.4 µM (active)
[11]
  outcome: inactive
[12]
  AC50: 92.8 µM (active)
[14]
  AC50: 76.5 µM (active)
[15]
  outcome: inactive
[16]
  AC50: 72.1 µM (active)
[18]
  AC50: 112 µM (active)

## Clc1cc(Cl)c(Cl)cc1Cl
[1]
  outcome: inactive
[2]
  outcome: inactive
[3]
  outcome: inactive
[4]
  outcome: inactive
[5]
  outcome: inactive
[6]
  outcome: inactive
[7]
  outcome: inactive
[8]
  outcome: inactive
[9]
  outcome: inactive
[10]
  outcome: inactive
[11]
  outcome: inactive
[12]
  outcome: inactive
[14]
  outcome: inactive
[15]
  outcome: inactive
[16]
  outcome: inactive
[17]
  outcome: inactive
[18]
  outcome: inactive

## CCCCCCCCCCCC(=O)OC
[1]
  outcome: inactive
[2]
  outcome: inactive
[3]
  outcome: inactive
[4]
  outcome: inactive
[5]
  outcome: inactive
[6]
  outcome: inactive
[7]
  outcome: inactive
[8]
  outcome: inactive
[19]
  outcome: inactive
[9]
  outcome: inactive
[10]
  outcome: inactive
[11]
  outcome: inactive
[12]
  outcome: inactive
[14]
  outcome: inactive
[15]
  outcome: inactive
[16]
  outcome: inactive
[18]
  outcome: inactive

## CC(CO)OC(C)CO (stereo not given) (tested in a mixture with another compound)
[1]
  outcome: inactive
[2]
  outcome: inactive
[3]
  outcome: inactive
[4]
  outcome: inactive
[5]
  outcome: inactive
[6]
  outcome: inactive
[7]
  outcome: inactive
[8]
  outcome: inactive
[9]
  outcome: inactive
[10]
  outcome: inactive
[11]
  outcome: inactive
[12]
  outcome: inactive
[13]
  outcome: inactive
[14]
  outcome: inactive
[15]
  outcome: inactive
[16]
  outcome: inactive
[18]
  outcome: inactive
